Drawing on PubChem BioAssay (NCI), this text covers growth inhibition for 38 compounds.

About 79,000 compounds went through this panel and 15% of them were active in at least one assay; those are over-represented in the sample as a whole. Active and inactive are the calls of the source. No stated cut-off is given here; in the data, active means growth inhibition above about 70%; inactive means the rest.

The first assay is described as follows: NCI Yeast Anticancer Drug Screen. Data for the rad50 strain (AID 155).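 Further: 0% = growth of vehicle-only cultures of the same strain.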 The settings on record: S. cerevisiae rad50 strain growth inhibition; at 50.0 µM; active compounds read high. In a few lines: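 Vehicle-treated cultures provide the reference for the growth inhibition reported for compound-exposed, repair-deficient yeast.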
Consider `CC(=O)O[C@H]1CC[C@]2(C)C3=C(C(=O)C[C@H]2C1(C)C)[C@]1(C)CC[C@H]([C@H](C)CCC(=O)O)[C@@]1(C)CC3=O`, for which the growth inhibition is 42.8% (inactive). `Cc1[nH]c(=S)[nH]c(=O)c1C`: the growth inhibition was -5.1% (inactive). On the same count and under the same terms, next, `CCOc1ccc(C(=O)O)cc1`: 34.8% (inactive).

Turning to `O=[N+]([O-])c1c(O)c(CNCCCO)cc(CNCCCO)c1O`, the growth inhibition is 13.5% (inactive).

Take `O=c1n(CC2CO2)c(=O)n(CC2CO2)n1CC1CO1` (stereo unspecified): the growth inhibition is 16.9% (inactive). Turning to `Nc1cc(F)ccc1[N+](=O)[O-]`, the growth inhibition was -13.2% (inactive). `N#Cc1ccc2nc[nH]c2c1`: the growth inhibition was 18.7% (inactive).

For `Cc1cc(Cc2ccccc2)c(O)c(Cc2ccccc2)c1`, the growth inhibition is 50.1% (inactive).

As for `CC1CN(CCO)CC(C)O1` (stereo unspecified), the growth inhibition is -14.1% (inactive). Consider `Cc1ccc(/C=N/NC(N)=S)s1`, for which the growth inhibition was 24.9% (inactive).

Turning to `CC(=O)c1cccs1`, the growth inhibition was -9.65% (inactive).

On to `COC1=C(OC)C(=O)C(SC/C=C(\C)CCCC(C)CCCC(C)CCCC(C)C)=CC1=O` (stereo unspecified), for which the growth inhibition is -31.8% (inactive). Consider `Nc1nc(N)nc(N2CCCCC2)n1`, for which the growth inhibition is -23.3% (inactive).

For `CC(=O)[C@@]1(O)CC[C@H]2[C@@H]3CC[C@@H]4CC(=O)CC[C@]4(C)[C@H]3[C@@H](O)C[C@@]21C`, the growth inhibition was -19.9% (inactive). For `NC(=O)N1CCOCC1`, the growth inhibition is 15.2% (inactive). The same measure, in the same setting: next, `C=CCNC(=S)N/C=C(/C(=O)c1ccccc1)c1ccccc1`: -53.6% (inactive); `Nc1ncnc2c1ncn2C1OC(CO)C2OC21` (stereo unspecified): -12.6% (inactive); `NC(=S)N/N=C/c1ccc(OC(=O)COc2ccccc2)cn1`: -2.8% (inactive).

A further assay can be described thus: NCI Yeast Anticancer Drug Screen. Data for the mec2-1 strain (AID 157). The conditions noted are these: S. cerevisiae mec2-1 strain, at 50.0 µM, active compounds read high. In a few lines: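 Mutant yeast (mec2-1) grown with compound; growth inhibition relative to vehicle control reported.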
Take `C=C1C(=O)C2CCC1C2` (stereo unspecified): the growth inhibition was -24.6% (inactive). For `Nc1nnc2cc(F)ccc2n1`, the growth inhibition was -9.75% (inactive). With `COC1(OC)C2(Cl)C(Cl)=C(Cl)C1(Cl)C1COCC12` (stereo unspecified), the growth inhibition was 17.5% (inactive). Regarding `O=C(Nc1c(Cl)cc(Cl)cc1Cl)ON=C1CCCCC1`, the growth inhibition is -19% (inactive). Take `NNC(=O)N/N=C1\C(=O)N(c2nccs2)C(=O)C(=O)C1c1nc2ccccc2s1` (stereo unspecified): the growth inhibition is -21.8% (inactive). With `CCCC(=O)CC(=O)c1ccccc1`, the growth inhibition is 10.4% (inactive).

Consider `COc1ccc(C2CC(c3ccccc3)=Nc3ccccc3S2)cc1` (stereo unspecified), for which the growth inhibition was -17.9% (inactive).

Take `CC1(C)CCC(C)(C)NC(=S)N1`: the growth inhibition was -8.35% (inactive). Still for that read-out and setting: next, `O=C1C=C[C@H](O)[C@@]2(CO)O[C@@H]12`: 0.85% (inactive); `CC(=O)c1cccc(NS(=O)(=O)c2ccc(C)cc2)c1`: -21.2% (inactive). Still for that read-out and setting: next, `C[n+]1cc2cc3c(cc2c2ccccc21)OCO3`: 35% (inactive); `O=C1C=Cc2ccccc2/C1=C/c1[nH]c(=O)[nH]c1O`: -1.35% (inactive).

Regarding `CCCCCC#CC(=O)O`, the growth inhibition is -3.95% (inactive). `O=C(O)Cc1ccccn1`: the growth inhibition was -49.1% (inactive). Consider `CCCCCCCCCCCCCCCCCC(=O)NCCNC(=O)CCCCCCCCCCCCCCCCC`, for which the growth inhibition was -27.6% (inactive). For the compound `C=CCc1cc(OC)c(O)c(OC)c1`, the growth inhibition is 1.3% (inactive). With `C/C(=N\N=C(/C)c1cccc([N+](=O)[O-])c1)c1cccc([N+](=O)[O-])c1`, the growth inhibition is -21% (inactive). On the same count and under the same terms, next, `CCOC(=O)CNC`: -3.25% (inactive). For the compound `CCC(=O)C1C(=O)c2ccccc2C1=O`, the growth inhibition is -12.6% (inactive). As to `Cc1cc(C(=O)NN)c(C#N)c(=O)[nH]1`, the growth inhibition is -5.55% (inactive). On to `CC(=O)O[C@H]1CC[C@]2(C)C3=C(C(=O)C[C@H]2C1(C)C)[C@]1(C)CC[C@H]([C@H](C)CCC(=O)O)[C@@]1(C)CC3=O`, for which the growth inhibition is -8.05% (inactive). Still for that read-out and setting: next, `Cc1[nH]c(=S)[nH]c(=O)c1C`: -28.3% (inactive); `CCOc1ccc(C(=O)O)cc1`: -12.8% (inactive). On the same count and under the same terms, next, `O=[N+]([O-])c1c(O)c(CNCCCO)cc(CNCCCO)c1O`: 29.8% (inactive); `O=c1n(CC2CO2)c(=O)n(CC2CO2)n1CC1CO1` (stereo unspecified): -5.75% (inactive); `Nc1cc(F)ccc1[N+](=O)[O-]`: -0.1% (inactive).

For the compound `N#Cc1ccc2nc[nH]c2c1`, the growth inhibition is -6.75% (inactive). Take `Cc1cc(Cc2ccccc2)c(O)c(Cc2ccccc2)c1`: the growth inhibition is 3.3% (inactive).

Consider `CC1CN(CCO)CC(C)O1` (stereo unspecified), for which the growth inhibition was -26.8% (inactive).

As for `Cc1ccc(/C=N/NC(N)=S)s1`, the growth inhibition was 1.9% (inactive). Consider `CC(=O)c1cccs1`, for which the growth inhibition is -0.05% (inactive). As for `COC1=C(OC)C(=O)C(SC/C=C(\C)CCCC(C)CCCC(C)CCCC(C)C)=CC1=O` (stereo unspecified), the growth inhibition is -24.4% (inactive). With `Nc1nc(N)nc(N2CCCCC2)n1`, the growth inhibition is -5.75% (inactive). In the case of `CC(=O)[C@@]1(O)CC[C@H]2[C@@H]3CC[C@@H]4CC(=O)CC[C@]4(C)[C@H]3[C@@H](O)C[C@@]21C`, the growth inhibition was -1.9% (inactive). The same measure, in the same setting: next, `NC(=O)N1CCOCC1`: -7.9% (inactive); `C=CCNC(=S)N/C=C(/C(=O)c1ccccc1)c1ccccc1`: -23.8% (inactive); `Nc1ncnc2c1ncn2C1OC(CO)C2OC21` (stereo unspecified): -7.85% (inactive). On to `NC(=S)N/N=C/c1ccc(OC(=O)COc2ccccc2)cn1`, for which the growth inhibition is -13.4% (inactive).
